# Bioassay records (PubChem)
# The list is not random: actives were taken first. Their share in the collection is about 3.1%.
# TRb-SRC2 inh: TRbeta-SRC2 interaction inhibition. TRbeta-SRC2 peptide binding, fluorescence polarization; receptor liganded with 1 µM T3. actives 0.065% (n = 280,000). AID 1469. Potency, µM (top dose mostly 106 µM), without a hit: at the top dose activity change, negative = inhibition, actives largely listed as inhibitors. P10828;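 also: plate controls were bound peptide for no effect and peptide without receptor for full effect; nearly all actives have a fitted effect of over 50% in size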
#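 Polarization signal, normalized between peptide-alone and full complex controls, measured compound effects on T3-liganded human TRb LBD (0.6 uM) binding 20 nM Texas Red SRC2 peptide after 5 hr.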
# Tau ThT inhib: tau fibrillization inhibition (ThT binding). actives 2.1% (n = 270,000). Potency, µM (highest dose often 57.4 µM), for the others: at the highest dose activity, negative = inhibition, usual class: inhibitors. recombinant tau K18 P301L, heparin-induced fibrillization, ThT fluorescence; also: nearly all actives have a fitted effect of over 55% in size
# Target sequence (P10636 561-689 P618L limits assumed): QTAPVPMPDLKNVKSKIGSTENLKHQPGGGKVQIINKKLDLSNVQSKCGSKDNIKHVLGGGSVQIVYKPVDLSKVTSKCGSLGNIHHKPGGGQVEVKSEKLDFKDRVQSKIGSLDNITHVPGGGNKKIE
#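 In this qHTS, human K18 P301L tau is incubated with compound and heparin for 6 hr at 37 C, and Thioflavin T fluorescence then reports fibril load.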
# Tau fluor counter: counter-screen for tau fibril formation inhibitors | tau K18 P301L Alexa594 fluorescence, heparin fibrillization | Potency, µM (series often up to 57.7 µM), without a hit: at the top dose activity change, negative = decrease | actives 0.93% (n = 280,000) | AID 1463; also: nearly all actives have a fitted effect of over 55% in size
#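 Human tau K18 P301L (15 uM unlabeled, 0.24 uM Alexa 594-labeled) in 100 mM sodium acetate pH 7 with 20 uM heparin, 6 hr at 37 C. ThT 30 uM added, 1 hr ambient; Alexa 594 FP and total fluorescence read at 555/632 nm.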
# TR SRC2 fluor cs: alters Texas Red total fluorescence, flagging assay interference | actives 0.29% (n = 280,000) | Potency, µM (highest dose often 106 µM), without a hit: at the highest dose fluorescence change, negative = quenching | TRb/SRC2 Texas Red total fluorescence interference; active = well fitted curve in either direction with a large enough effect; inconclusive = small, poorly fitted or top-dose-only effect
#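 Flags fluorescent or light-absorbing compounds by total fluorescence, S + 2P, at 555 nm excitation and 632 nm emission. Mixture: 20 nM Texas Red SRC2 peptide, 0.6 uM human TRb LBD, 1 uM T3, 5% DMSO; compound exposure 5 h at ambient temperature.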
# Tau FP inhib: tau fibrillization inhibition (FP). Potency, µM (highest dose often 57.7 µM), without a hit: at the top dose activity, negative = inhibition, hits mostly inhibitors. K18 P301L tau heparin fibrillization, Alexa594 FP, 6 h. actives 0.39% (n = 280,000). AID 1468; also: nearly all actives have a fitted effect of over 55% in size
#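 Read-out: fluorescence polarization of Alexa 594-labeled tau (0.24 uM), 555 nm excitation, 632 nm emission. Mixtures held 15 uM unlabeled K18 P301L, compound and 20 uM heparin, pH 7 acetate buffer, incubated 6 hr at 37 C.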
# Numbers without * were called inactive; ? = inconclusive; nt = no result given; [ ] = another dose, or the depositor's remark. Unless noted, calls follow the shape of the dose curve; as a rule, active = well fitted curve in the direction sought with a large enough effect; inconclusive = small, poorly fitted or top-dose-only effect, or another doubt; inactive = no such curve, though single readings can be large; an effect the other way counts as inactive or inconclusive. Unless noted, % is scaled to controls: 0 for no effect and ±100 for the full control effect; potency is read from the fitted curve at half-maximal effect.
SMILES,TRb-SRC2 inh,Tau ThT inhib,Tau fluor counter,TR SRC2 fluor cs,Tau FP inhib
CN(C)c1ccc(N=Cc2nc(-c3ccccc3)oc2OC(=O)c2cccc(Cl)c2)cc1,-20%,7.9µM*,?,1%,?
CN1CCN(NS(=O)(=O)c2ccc(Cl)s2)CC1,2%,18µM*,-25%,1%,?
O=C(/C(=N/N=C/c1ccc(O)c(O)c1O)c1ccccc1)c1ccccc1,0%,10%,7%,-1%,-3%
Cn1cc(S(=O)(=O)N2CCCC2)cc1C(=O)Nc1ccc(C(F)(F)F)cc1,-10%,-3%,6%,45µM*[quencher],-13%
CC(=O)Nc1cccc(C(=O)/C=C/c2ccco2)c1,10%,25µM*,?,-11%,?
O=C(/C=C/c1ccco1)NC(=S)Nc1ccccn1,-16%,?,-22%,-2%,0%
O=[N+]([O-])c1ccc2nc(-c3ccncc3)[nH]c2c1,-3%,-18%,-15%,-2%,11%
O=C1CCC/C1=C/Nc1ccc(Cl)cc1,4%,-13%,-12%,-2%,10%
CC1CCCCN1S(=O)(=O)c1ccc(C(=O)Nc2sc3c(c2C(N)=O)CC(C)(C)NC3(C)C)cc1 (stereo unspecified),-2%,0%,?,-2%,-11%
COC(=O)/C(=N/Nc1ccccc1Cl)Sc1nnc(C(O)c2ccccc2)n1-c1ccccc1 (stereo unspecified),-13%[53 µM],-3%,-2%,35µM*[quencher],6%
CCN(c1ccccc1)S(=O)(=O)c1ccc(NC(=O)c2nc(SC(C)C)ncc2Cl)cc1,-9%,-4%,-27%,0%,-12%
[C-]#[N+]/C(C#N)=C\c1cc(C(C)(C)C)c(O)c(C(C)(C)C)c1,-3%,25µM*,?,-3%,?
CCc1ccc2oc(-c3ccc(OC)cc3)cc(=Nc3c(C)n(C)n(-c4ccccc4)c3=O)c2c1,5%,11µM*,-30%,-1%,9%
COc1cccc(NC(=O)NC2(C(F)(F)F)Oc3ccccc3O2)c1,-8%,?,18µM*[quencher],1%,5%
C/C(=N\NC(=O)c1ccc([N+](=O)[O-])cc1)c1c(O)cc(C)oc1=O,-5%,4.5µM*,-15%,-5%,9%
O=C(Cn1cc(/C=N/NC(=O)c2cccc3ccccc23)c2ccccc21)Nc1ccc(F)cc1,-5%,-1%,?,-3%,-12%
O=C(O)/C=C/c1cn(-c2ccccc2)nc1-c1ccc(-c2ccc([N+](=O)[O-])cc2)o1,-4%,1.1µM*,?,-8%,-1%
O=C(O)c1cc(-c2ccc(/C=N/Nc3ccc([N+](=O)[O-])cn3)o2)ccc1Cl,3%,1.3µM*,?,-11%,-5%
CCOc1ccc(Cn2c(O)cc(=O)[nH]c2=O)cc1,-22%,16µM*,-22%,-4%,?
CCOC(=O)c1csc(NC(=O)CSc2nnnn2-c2ccc(OC)cc2)n1,-17%,-20%,-16%,0%,?
O=C1C(=O)c2ccccc2C([O-])=C1[n+]1ccccc1,1%,?,-18%,-2%,-10%
COc1ccc(NC(=O)Cn2nc(SC)c(S(=O)(=O)c3ccc(C)cc3)c2N)cc1OC,-6%,-4%,-28%,-2%,-13%
COc1ccc2nc3sc(C(=O)NCc4cccs4)c(N)c3cc2c1,-2%,16µM*,?,-16%,-1%
Cn1cccc1/C=C1\SC(=S)N(CC(=O)O)C1=O,-8%,11µM*,0%,-5%,-3%
CCOC(=O)c1nn(-c2ccccc2C)c(=O)c(C#N)c1C,8%,?,-17%,0%,0%
CCc1ccc2c(c1)c(=O)c(S(=O)(=O)c1ccc(F)cc1)cn2CC(=O)Nc1ccc(C)cc1C,-2%,-9%,-19%,-2%,?
CN=c1scc(-c2ccco2)n1/N=C/c1ccc(O)c(O)c1,-3%,7.1µM*,16µM*[quencher],-4%,?
CCOC(=O)CC1C(=O)NCCN1c1nc2c(C)cccn2c(=O)c1/C=C1\SC(=S)N(CC(C)C)C1=O (stereo unspecified),11%,10µM*,-13%,-3%,-11%
Cc1ccccc1CSc1nc2cccnc2n1Cc1ccc(C(=O)NCCc2cccs2)cc1,2%,-4%,-25%,9%,-4%
